“And” between values parts separate entries of the source, which are not always exact repeats. Equal values may be shown once. About 2,000 (36%) of roughly 5,500 compounds were called active. Another 18% or so got no clear call; they are omitted. Cut-off read from the data, not from the text of the source: active = normalized growth mostly below about 0.91 (no sharp cut-off); inconclusive = no clear call, values can overlap the other calls; inactive = mostly above about 0.92. This is one part of the list.
Assay: chemical genetic growth profiling, strain panel (AID 1159580);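 note: tested at 20 µM; growth read once vehicle control cultures reached saturation at 30 °C; 1 = growth at the plate median or of vehicle wells; lower values mean less growth of the strain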
Details: S. cerevisiae deletion strains, growth OD

Measured: normalized growth

O=NN(CCCl)C(=O)NCCCl
inactive: locus YJR075W, strain HOC1, active compounds read low 0.995 | locus YKL068W, active compounds read low 0.997 | locus YKL085W, strain MDH1 (second series), active compounds read low 0.994 | locus YKL085W, strain MDH1, active compounds read low 0.994 | locus YKL190W, strain CNB1, active compounds read low 1.03 | locus YKR001C, strain vps1, active compounds read low 0.904 | locus YKR026C, strain gcn3, active compounds read low 0.983 | locus YKR091W, strain srl3, active compounds read low 0.975 | locus YLL001W, strain dnm1, active compounds read low 0.963 | locus YLL026W, active compounds read low 0.973 | locus YLL041C, strain sdh2, active compounds read low 0.957 | locus YLR027C, strain aat2, active compounds read low 0.934 | locus YLR039C, strain RIC1, active compounds read low 1.08 | locus YLR058C, strain SHM2, active compounds read low 0.984 | locus YLR102C, strain apc9, active compounds read low 0.99 | locus YLR258W, strain gsy2, active compounds read low 0.965 | locus YLR262C, strain YPT6 (second series), active compounds read low 0.939 | locus YLR262C, strain YPT6, active compounds read low 0.988 | locus YLR268W, strain sec22, active compounds read low 0.957 | locus YLR330W, strain CHS5, active compounds read low 0.989 | locus YLR342W, strain FKS1 (second series), active compounds read low 0.967 | locus YLR342W, strain FKS1, active compounds read low 0.958 | locus YLR370C, strain arc18, active compounds read low 0.972 | locus YLR371W, strain rom2, active compounds read low 0.972 | locus YLR384C, strain iki3, active compounds read low 0.96 | locus YML016C, strain PPZ1, active compounds read low 0.989 | locus YML032C, strain rad52, active compounds read low 0.915 | locus YML124C, strain tub3, active compounds read low 0.997 | locus YMR078C, strain ctf18, active compounds read low 0.98 | locus YMR125W, strain sto1, active compounds read low 0.961 | locus YMR129W, active compounds read low 0.967 | locus YMR205C, strain PFK2, active compounds read low 0.878 | locus YMR223W, strain ubp8, active compounds read low 0.918 | locus YMR231W, strain pep5, active compounds read low 0.973 | locus YMR263W, strain SAP30, active compounds read low 0.948 and 0.997 | locus YMR307W, strain GAS1, active compounds read low 0.781 and 0.985 | locus YNL067W, strain RPL9B, active compounds read low 0.947 | locus YNL175C, strain NOP13, active compounds read low 0.984 | locus YNL197C, strain WHI3, active compounds read low 1.01 | locus YNL209W, strain ssb2, active compounds read low 0.965 | locus YNL224C, strain SQS1, active compounds read low 1 | locus YNL233W, strain BNI4, active compounds read low 0.959 | locus YNL271C, strain bni1, active compounds read low 0.947 | locus YNL307C, strain MCK1, active compounds read low 0.96 | locus YNL322C, strain KRE1, active compounds read low 1 | locus YNR049C, strain mso1, active compounds read low 0.964 | locus YNR052C, strain pop2, active compounds read low 0.994 | locus YOL006C, strain TOP1, active compounds read low 0.789 | locus YOL012C, strain htz1 0.791 | locus YOL147C, strain pex11, active compounds read low 0.981 | locus YOR061W, strain CKA2, active compounds read low 0.996 | locus YOR069W, strain VPS5, active compounds read low 0.996 | locus YOR070C, strain gyp1, active compounds read low 0.968 | locus YOR080W, strain dia2, active compounds read low 0.924 | locus YOR083W, strain WHI5 (second series), active compounds read low 1.01 | locus YOR136W, strain idh2, active compounds read low 0.967 | locus YOR144C, strain elg1, active compounds read low 0.984 | locus YOR265W, strain rbl2, active compounds read low 0.957 | locus YOR290C, strain snf2, active compounds read low 0.872 | locus YOR316C, strain cot1, active compounds read low 0.989 | locus YPL051W, strain arl3, active compounds read low 0.942 | locus YPL055C, strain LGE1, active compounds read low 0.777 | locus YPL078C, strain atp4, active compounds read low 0.918 | locus YPL106C, strain sse1, active compounds read low 1.05 | locus YPL240C, strain hsp82, active compounds read low 0.976 | locus YPR119W, strain clb2, active compounds read low 0.992 | locus YPR141C, strain kar3, active compounds read low 0.991 | locus YPR163C, strain tif3, active compounds read low 0.984 | locus YPR167C, strain met16, active compounds read low 0.991
active: locus YJR066W, strain TOR1, active compounds read low 0.389 | locus YKL009W, strain mrt4, active compounds read low 0.851 | locus YKL160W, strain elf1, active compounds read low 0.86 | locus YLR113W, strain HOG1, active compounds read low 0.312 | locus YLR221C, strain rsa3, active compounds read low 0.851 | locus YLR320W, strain mms22, active compounds read low 0.589 | locus YLR357W, strain rsc2, active compounds read low 0.813 | locus YLR418C, strain cdc73, active compounds read low 0.601 | locus YML120C, strain ndi1, active compounds read low 0.852 | locus YMR058W, strain fet3, active compounds read low 0.878 | locus YNL071W, strain lat1, active compounds read low 0.914 | locus YNL183C, strain NPR1, active compounds read low 0.368 | locus YNL248C, strain rpa49, active compounds read low 0.763 | locus YNL250W, strain rad50, active compounds read low 0.852 | locus YNL298W, strain CLA4, active compounds read low 0.888 | locus YNL322C, strain KRE1 (second series), active compounds read low 0.764 | locus YOR001W, strain rrp6, active compounds read low 0.751 | locus YOR083W, strain WHI5, active compounds read low 0.844 | locus YOR106W, strain vam3, active compounds read low 0.786 | locus YOR184W, strain ser1, active compounds read low 0.783 | locus YOR231W, strain MKK1, active compounds read low 0.295 | locus YOR270C, strain vph1, active compounds read low 0.638 | locus YPL256C, strain CLN2, active compounds read low 0.352 | strain wtn01, active compounds read low 0.853

Source: PubChem BioAssay AID1159580 (chemical genetic matrix, 2015)
